From PubChem BioAssay
Rows were chosen to be rich in hits. Some 5.7% of all compounds tested hit in one or more screens of this group.
HepG2 tox – counter-screen for TGF-b inhibitors: cytotoxicity in HepG2 cells; HepG2 CAGA-GFP viability, ATP luminescence, 18 h; actives 0.76% (n = 410,000); Potency, µM (titrated, usually from 46.1 µM), inactives show at the top dose activity change, negative = cytotoxicity, usual class: cytotoxic; AID 588856; further: potency means the concentration at half of the fitted maximal effect
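CellTiter-Glo luminescence gave cytotoxicity after 18 hours at 37 degrees C. The cells were HepG2 CAGA-GFP in 1% FBS DMEM, stimulated with 500 pg/mL TGF-beta after compound addition. %Activity was normalised to no-cell wells (complete cell-killing) and DMSO (no toxicity), and curves were fitted and classified.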
ATXN2 expr inh – reduces ATXN2 reporter expression in HEK-293 cells | AID 1745845 | actives 0.72% (n = 360,000) | Potency, µM (doses to about 57 µM), inactives show at the highest dose activity change, negative = inhibition, most hits filed as inhibitors | HEK-293 ATXN2-luciferase reporter, luminescence, 24 h; further: potency means the concentration at half of the fitted maximal effect; on the % scale 0 is the no-effect control and ±100 the full control effect; nearly all actives have a fitted effect of over 55% in size
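ATXN2-luciferase reporter cells (luciferase flanked by upstream and downstream ATXN2 gene portions) were treated 24 h at 37 °C with compounds at up to 57 uM. SteadyGlo luminescence gave expression; GF-AFC fluorescence gave viability.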
ATXN viability – reduces viability in counter-screen for ATXN expression inhibitors; S2 cells (HEK-293 line with an ATXN2-luciferase reporter) viability, CellTiter-Fluor protease fluorescence, 24 h; Potency, µM (doses to about 56.7 µM), hits mostly cytotoxic; actives 0.49% (n = 400,000); AID 651635; further: potency means the concentration at half of the fitted maximal effect; nearly all actives have a fitted effect of over 40% in size
TGFb SMAD3 inh – TGF-b pathway inhibition; HepG2 CAGA-GFP TGF-b/SMAD3 reporter, GFP fluorescence, 18 h; TGF-beta stimulated, 500 pg/mL final; Potency, µM (highest dose often 46.1 µM), for the others: at the top dose activity, negative = inhibition, most hits filed as inhibitors; actives 1.2% (n = 410,000); AID 588855; further: potency means the concentration at half of the fitted maximal effect; on the % scale 0 is the no-effect control and ±100 the full control effect; nearly all actives have a fitted effect of over 65% in size
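TGF-beta reporter screen: HEPG2 CAGA-GFP, 1% FBS, 500 pg/mL TGF-beta final, 18 h; per-cell GFP summed per well; curves fitted and categorized by class.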
IL1B secr inh – inhibitors of inflammasome signaling (IL-1 beta secretion); THP-1 LPS/ATP IL-1B secretion, AlphaLISA, 16 h; stronger effect = lower value; activity change, % at 57.5 µM; actives 4.7% (n = 360,000); AID 743279; in the data active means activity change below about -50%; inconclusive means mostly about -30% to -49%; further: on the % scale 0 is the no-effect control and ±100 the full control effect
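Secreted IL-1B measured by AlphaLISA bead assay after 16 h compound exposure of THP-1 cells; compounds (final up to 57.5 uM) added 1 h before LPS (250 ng/mL) and ATP (1.25 mM) stimulation; lower signal means less secretion.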
An asterisk follows results filed as active; i = inactive; ? = inconclusive; nt = no result given; ! = repeats disagree; [ ] = remark or other dose. Unless noted, the call rests on the fitted dose curve; in most records, active means well fitted curve in the direction sought with a large enough effect; inconclusive means small, poorly fitted or top-dose-only effect, or another doubt; inactive means no such curve, though single readings can be large; an effect the other way counts as inactive or inconclusive.

SMILES	HepG2 tox	ATXN2 expr inh	ATXN viability	TGFb SMAD3 inh	IL1B secr inh
CC(=O)SC[C@@H](C)C(=O)N1CCC[C@H]1C(=O)N[C@@H](Cc1ccccc1)C(=O)O	nt	-30%	i	nt	nt
Cc1nnnn1/C(=C\c1ccccc1)C(=O)OCC(=O)N(C)C1CCS(=O)(=O)C1 (stereo not drawn)	1%	-6%[11.3 µM]	i	33%	?
CCOc1ccccc1N(CC)C(=O)c1cc2c(=O)n(CC)c3ccccc3c2s1	-44%	?	?	18µM*	nt
O=C(Nc1ccc(N2CCOCC2)c(Cl)c1)c1cc(F)c(F)cc1Cl	-28%	15%	i	-4%	-58*
Cc1cnc(-n2ncc(C(=O)N(CCO)C(C)C)c2-c2cccs2)nc1-c1ccc(F)cc1	nt	nt	i	nt	nt
CCN(C(=O)COC(=O)/C(=C/c1ccccc1)n1nnnc1C)C1CCCCC1	-25%	-19%	?	-14%	-97*
O=c1c2cc(F)ccc2sn1-c1ccc(F)cc1	-56%	?	nt	16µM*	-114*
CCOC(=O)c1cc(S(=O)(=O)Nc2c(C)cc(C)cc2C)[nH]n1	-31%	-4%	i	?	nt
Clc1ccc(CSc2nc3ccncc3[nH]2)cc1	-59%	-12%	i	4%	16
CC(C)c1ccc2c(c1)CC[C@H]1[C@](C)(CN)CCC[C@]21C	-111%	?	i	?	-109*!
CC(C)OCCOc1ccc2oc(-c3ccco3)cc(=O)c2c1	-12%	17%	i	2%	-66*
CCCc1nc2ccc(C)cn2c1Cc1ccccc1OC	-41%	?	nt	?	0
COc1ccc2[nH]c3nc(SCc4nnc(-c5ccc(C)cc5)o4)nnc3c2c1	-2%	20µM*	nt	9%	21
CCOc1ccc(NC(=O)CC2C(=O)N(c3ccc(F)cc3)C(=O)N2CCc2sccc2C)cc1 (stereo not drawn)	-19%	-17%	?	?	nt
CCn1c2ccccc2c2cc(NC(=O)CNCc3ccccc3OC)ccc21	-60%	?	?	?	6
CCCOc1cccc(-c2nn(-c3ccccc3)cc2/C=C(\C#N)C(=O)NCCCn2ccnc2)c1	-18%	-15%	i	1%	-58*
Cc1cccc(C)c1NS(=O)(=O)c1ccc(NC(=O)c2ccc(Cl)c([N+](=O)[O-])c2)cc1	18µM*	nt	25µM*	?	-90*
Cc1cc(NCCCN2CCOCC2)n2nc(C)c(-c3ccccc3)c2n1	-16%	8%	i	13%	-14
Cc1cccc(NC(=O)N2CCC(CN3CCCCCC3)CC2)c1C	-33%	nt	nt	0%	nt
Cn1c(=O)c(NC2CCCCC2)c2c3c(cccc31)C(=O)c1ccccc1-2	-19%	-7%	nt	230%	-66*
COc1ccc(C(CNC(=O)c2cccc(S(=O)(=O)N3CCCC(C)C3)c2)N(C)C)cc1 (stereo not drawn)	-20%	-12%	i	-21%	-55*
CN1CCN(c2nc(N3CCN(c4ccccc4)CC3)ncc2F)CC1	-19%	-35%	?	-27%	-71*
CN(C)CCN(C(=O)c1cccc2ccccc12)c1nc2cc3c(cc2s1)OCO3	-24%	?	i	0%	-91*
COc1ccc(-c2noc(CNC(=O)c3ccccc3Br)n2)cc1	-4%	nt	nt	2%	nt
COc1ccc(N(Cc2ccccc2)C(=O)c2nc(SC)ncc2Cl)cc1	-30%	?	i	13µM*	nt
SMILES	HepG2 tox	ATXN2 expr inh	ATXN viability	TGFb SMAD3 inh	IL1B secr inh
CN(C)CCCNc1cc(C(C)(C)C)nc2c(-c3ccccc3)cnn12	-83%	8%	i	?	-98*
CC(C)(C)C(=O)Nc1cc(-c2cccc(Br)c2)nn1-c1ccccc1	-18%	-27%	?	-23%	nt
O=C(O)CCCCC1SCC2NC(=O)NC21 (stereo not drawn)	-8%	-5%	i	-3%	-56*
O=C(Cc1cccc2c(=O)cc(-c3ccccc3)oc12)OCCN1CCOCC1	2%	11%	i	-3%	-15
C=CCn1c(SCC(=O)N2CCOCC2)nc2sc3c(c2c1=O)CCCC3	-56%	-17%	i	-10%	-77*
S=C(Nc1ccc(Cl)cc1)NC1CC2CCC(C1)N2Cc1ccccc1 (stereo not drawn)	-38%	-39%[11.3 µM]	i	?	-98*
CCCCC(=O)NC(=S)Nc1cccc(Cl)c1N1CCCCC1	-20%	3%	i	?	?
Nc1[nH]c(=S)[nH]c(=O)c1N	3%	nt	nt	-14%	nt
COc1ccc(CC2(CO)CCN(CC3=Cc4cc(Cl)ccc4OC3)CC2)cc1	-97%	?	?	?	-87*
c1ccc(Nc2nc(NCC3CCCO3)c3ccccc3n2)cc1 (stereo not drawn)	-18%	-32%[11.3 µM]	?	?	-101*
CCOc1ccc(Nc2cc(C)nc3nncn23)cc1	-16%	nt	nt	-28%	nt
